Results taken from PubChem BioAssay AID1209 (Sanford-Burnham Center for Chemical Genomics, 2008).
Where “and” joins values, the source holds several entries; their conditions need not be identical. Equal entries are not always repeated. Hit rate of the full screen: of about 190,000 compounds, about 810 (0.43%) were called active. Rule as the data show it: active = inhibition above about 50%; inactive = the rest. Many of the other results were omitted from the sample, so actives are more common in it than they were.

molecular target: Mannose-6-phosphate isomerase (Homo sapiens) (UniProt P34949); assay: MPI enzyme activity inhibition – biochemical, fluorescence intensity, coupled assay, primary screen (AID 1209); details: purified PMI enzyme, at 20 µM, active compounds read high;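 also: plate controls were DMSO vehicle for no effect and wells lacking substrate for full effect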
Sequence (P34949 whole entry, looked up): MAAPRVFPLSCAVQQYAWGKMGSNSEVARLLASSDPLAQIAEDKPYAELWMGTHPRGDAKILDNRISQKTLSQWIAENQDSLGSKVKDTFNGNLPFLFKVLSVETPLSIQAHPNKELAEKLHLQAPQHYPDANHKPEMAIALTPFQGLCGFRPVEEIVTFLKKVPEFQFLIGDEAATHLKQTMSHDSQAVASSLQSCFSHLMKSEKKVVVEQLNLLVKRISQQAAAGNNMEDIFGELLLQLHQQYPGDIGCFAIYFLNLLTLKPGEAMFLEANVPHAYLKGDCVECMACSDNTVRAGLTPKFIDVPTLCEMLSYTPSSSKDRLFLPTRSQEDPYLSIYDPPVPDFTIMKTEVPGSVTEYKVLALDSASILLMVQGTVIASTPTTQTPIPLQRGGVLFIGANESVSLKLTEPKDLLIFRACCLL

inhibition, inactive:
Clc1ccc2[nH]c3c(c2c1)CCc1cn[nH]c1-3 12.6%, Cc1ccc(N=C2NC(=O)c3cc([N+](=O)[O-])ccc32)cc1 14.1%, S=C(Nc1ccc(Cl)cc1)Nc1cccc2cnccc12 26.4%, COc1ccc2nc(NC(=O)CNS(=O)(=O)c3cccs3)sc2c1 1.5%, Cn1c(=O)c2c(nc(CN3CCOCC3)n2CCCO)n(C)c1=O -8.2%, COc1ccc(C(=O)C2CCCN(C(=O)c3cccs3)C2)cc1F (configuration not stated) -2.9%, O=C(Cc1coc(-c2ccc(F)cc2)n1)N1CCOCC1 1%, COC(=O)c1nc(-c2ccccc2)oc1N1CCOCC1 -4.7%, COc1cc(C(=O)NCc2ccccc2)cc(Br)c1OC 1.2%, COC(=O)c1ccc2nc(C)c(C)nc2c1 -5.7%, CC(C)Oc1ccc2c(=O)c(-c3ccccc3)coc2c1 0.6% and 7.3%, Cn1c(=O)n(C)c2cc(S(=O)(=O)Nc3cc(Cl)ccc3O)ccc21 9.8%, Cc1c(C(=O)NN)sc(-c2ccccc2)c1C#N -23.8%, CCN1C(=O)C2(C(C#N)=C(N)Oc3cc(C)oc(=O)c32)c2ccccc21 (configuration not stated) 5.6%, O=c1oc2c(CN3CCOCC3)c(O)ccc2c2ccccc12 7.2%, O=C(NCc1ccco1)c1cnn2c1NC(c1ccccc1)CC2C(F)(F)F (configuration not stated) -6.3%, CCCC1=C(C(=O)OCC)C(/C=C/c2ccccc2)n2ncnc2N1 (configuration not stated) 2.4%, CNCc1ccccc1Sc1cccc(O)c1 -7%, Nc1ccc(N2CCCCCC2)cc1 -3.3%, COc1ccc(C[C@H]2CN3C(=NC[C@@H]3C(C)C)N2CCNC(=O)CCC2CCCCC2)cc1 7.4%, O=c1oc2cc(OCc3ccc(C(F)(F)F)cc3)ccc2cc1-c1ccccn1 -7%, Nc1nnc(SCCOc2ccccc2)s1 1.7%, CC[n+]1ccc(C)c2cc(P(=O)(c3ccccc3)c3ccccc3)ccc21 -16%, O=C(CCc1cnccn1)NC1CCCc2c1cnn2-c1ccc(F)cc1F (configuration not stated) 6.3%, CCOC(=O)CN1CCc2c(C)nc3c(-c4ccc(OC)c(OC)c4)cnn3c21 20.1%, CCc1cc(C(=O)Cc2cnn(-c3ccccc3)c2)c(O)cc1O 11.4%, Cc1cccc(Nc2ncnc3c2cnn3C)c1 10.3%, CC(=O)n1cc(Nc2ccc([N+](=O)[O-])cc2)c2ccccc21 -30.8%, CC1CCN(C(=O)CSc2nnc(CSc3ncccn3)n2C)CC1 -8.9%, CCOC(=O)c1sc(N)c(C(=O)Nc2ccccc2)c1C 44.4%, CN(Cc1ccccc1)C(=O)COC(=O)c1ccc(Cl)c(N)c1 9.3%, CCCCOc1ccc(-c2c(C(=O)Nc3ccccc3)c(C)[nH]c(=S)c2C#N)cc1 13.9%, O=C(CCN1CCOCC1)c1ccccc1 -1.6%, N#C/C(=C/c1ccc(CNS(=O)(=O)c2ccccc2)o1)C(=O)NCc1ccccc1 7.8%, CCOC(=O)C1CCCN(C(=O)Cn2nc(Cc3cccnc3)c3ccccc3c2=O)C1 (configuration not stated) 5.7%, O=C1CC(Sc2ncn[nH]2)C(=O)N1c1ccccc1 (configuration not stated) 42.6%, Nc1ccccc1Oc1c(F)c(F)c(Oc2ccccc2N)c(F)c1F 18.8%, O=C(NCc1ccc2c(c1)OCO2)c1cc(-c2ccccc2)on1 15.7%, CN(C)CCCN(C(=O)COc1ccc(Cl)cc1)c1nc2ccc(F)cc2s1 -8%, c1ccc(Nc2cccc(Nc3ccccc3)c2)cc1 21%, CS(=O)(=O)N(CC(=O)NCC1CCCO1)c1cccc([N+](=O)[O-])c1 (configuration not stated) -8.6%, COC(=O)c1cccc(NS(=O)(=O)c2ccc(NC(C)=O)cc2)c1C -4.2%, O=C(O)CNC(=O)CC1S/C(=N/N=C/c2ccccc2O)NC1=O (configuration not stated) -8.1%, COc1ccc(OC)c(C(=O)COC(=O)c2cc(C)oc2C)c1 -24.4%, Cc1ccc(O)c(C=Nc2cc(C)ccc2O)c1 23.1%, CCN(CC)S(=O)(=O)c1cccc(C(=O)N/N=C/c2cc(OC)c(O)c(OC)c2)c1 19.2%, Cc1ccc(/C=C(/C#N)C(=O)NC(=O)Oc2ccccc2)cc1 4.9%, COc1ccc(NC(=O)CSc2nc3sc(C)c(C)c3c(=O)n2Cc2ccco2)cc1 7.7%, COc1ccc(CN2C(=O)c3ccccc3C2C(=O)NCCc2ccccc2)c(OC)c1 (configuration not stated) 17.9%, O=C(O)c1cc(-c2ccc(/C=C3/SC(=S)N(Cc4ccccc4)C3=O)o2)ccc1Cl -29.3%, O=C(CCN1CCOCC1)c1ccc(Cl)cc1 25.9%, CC(C)N(C(=O)c1sc2cc([N+](=O)[O-])ccc2c1Cl)C(C)C 0.2%, CCOC(=O)c1ccc(N=C2NC(=O)CS2)cc1 10.2%, C/C=C/C(=O)N1c2ccccc2C(C)=CC1(C)C -2.5%, CCN(CCC(=O)Nc1cc(OC)cc(OC)c1)Cc1ccccc1 6.5%, CCN(CC)C(=O)CSc1nnc(COc2ccc(OC)cc2)n1N 1.7%, CC1(C)OC(=O)C(=Cc2ccc(-c3ccc(Cl)c(C(=O)O)c3)o2)C(=O)O1 -12.1%, COc1ccc(CN2C(=O)Cc3c2nc(N)c2c(N)nc(N4CCCCC4)c(C#N)c32)cc1 40.5%, O=C(Cc1csc(N2CCOCC2)n1)N/N=C/c1ccc(Cl)cc1Cl 4.7%, Cc1ccc(NC(=O)NC(=O)CN2C(=O)NC3(CCCCCCC3)C2=O)c(C)c1 9.5%, O=C(CCCCCC(=O)N(CCO)CCO)N(CCO)CCO -2.9%, COc1ccc(-n2nc([N+](=O)[O-])c(=NCCc3ccccc3)n2O)cc1 10%, Cc1ccc(-n2c(O)c(C=NC3CCS(=O)(=O)C3)c3ccccc3c2=O)cc1 (configuration not stated) 5.7%, CCn1c2ccccc2c2nc3ccccc3nc21 4.5%, O=C(CC1C(=O)NC2CCCCC2N1C(=O)c1ccc(F)cc1)Nc1ccccc1 (configuration not stated) 0.9%, NS(=O)(=O)c1ccc(CCNC(=O)C2CCC(CNS(=O)(=O)c3ccc(Br)s3)CC2)cc1 (configuration not stated) 4.5%, COc1cc(CNC(C)(C)CO)cc(Br)c1OCc1ccc(Cl)cc1 5.6%, Cc1sc(NC(=O)c2ccccc2)c(C(=O)NC(C)C)c1C 2.2%, O=c1[nH]c(CSc2nnc(COc3ccccc3)n2-c2ccccc2)nc2ccccc12 -3.6%, Cc1c([N+](=O)[O-])ccc(S(=O)(=O)N2CCC(C(N)=O)CC2)c1C 10.6%, CCOc1ccc2nc(N(CCN(CC)CC)C(=O)c3cccc([N+](=O)[O-])c3)sc2c1 33.9%, CCCN1CCCc2ccccc21 -40.1%, C=CCN1C(=O)N/C(=C/c2ccccc2OCC(=O)Nc2ccc(F)cc2)C1=O 2.1%, COc1cc2c(C#N)c(N3CCN(c4ccccc4OC)CC3)nc(N)c2c(N)n1 47.2%, Cc1ncc2c(c1OC(=O)c1ccc([N+](=O)[O-])cc1)COC(C)(C)OC2 -1.9%, CCOC(=O)c1c2ccc(OCC(=O)N/N=C/c3ccc(Cl)cc3)cc2n2ccccc12 33.2%, CC1=CC(=O)C(C(C)C)=CC1=NC(=O)c1ccc(C)cc1 46.6%

inhibition, active:
CCOC(=O)C1=C(C)NC(=O)NC1c1c(C)nn(-c2ccccc2)c1Cl (configuration not stated) 53.9%, COc1ccc2c(c1)-c1nc(/N=C/c3c(O)ccc4ccccc34)sc1CC2 77.9%, Cc1ccc(C(=O)c2c(C)oc3c2C(=O)C(=O)c2ccccc2-3)cc1 73.3%, CCOC(=O)c1c(-c2cccs2)csc1N 51%, CC[n+]1c(C)sc2c3ccsc3ccc21 66.7%, O=C(CSc1ccc([N+](=O)[O-])cc1)Nc1cccc(S(=O)(=O)Nc2ccccc2F)c1 62.2%, Cc1cc(=O)c2c(O)c(O)ccc2o1 77.7%, Nc1c(C(=O)N2CCCC2)sc2nc3c(cc12)CCCCCC3 95%, NC(=O)c1ccc(N=C2C(=O)Nc3ccc([N+](=O)[O-])cc32)cc1 52.5%, Cc1nc2c(C(=O)NCCc3ccccc3)c[nH]n2c(=O)c1Cl 60.3%, COC(=O)c1c(NC(=S)Nc2ccc(F)cc2[N+](=O)[O-])sc2c1CCCCC2 63%, Fc1cccc(Cl)c1CNc1ccc(N2CCCC2)cc1 87.2%, CCN(CC)c1ccc(NC(=O)c2cccc(C)c2)cc1S(=O)(=O)Nc1ccccc1OC 53.3%, Cc1ccc(S(=O)(=O)/N=C2/C=C(Sc3ncn[nH]3)C(=O)c3ccccc32)c(C)c1 101%, O=C(COc1cccnc1[N+](=O)[O-])N1CCN(C(=O)c2ccco2)CC1 57.6%, C/C(=N\O)C(=O)C(CN1CCCCC1)CN1CCCCC1 52.4%, Cc1cc(C)n2nc[n+](C)c2n1 72.6%, COc1ccc(NC(=O)CSc2nc3c(c(-c4cccs4)c2C#N)CN(C)CC3)cc1OC 59.8%, COC(=O)c1ccccc1N/C=C1\CCc2c(c(C)nn2-c2ccccn2)C1=O 85.2%, CCOc1ccc(CNc2ccc(N3CCCC3)cc2)cc1 85.9%
